{"source": "paper PMC11062922", "about": "(Nature Chemical Biology, 2023)", "parameters_in_all_cases": "species or system human, MV4-11 + K-562 + COLO205 + SK-N-BE2 + OVCAR-8", "key": {"[1]": {"test_system": "HSP90B1", "settings": "read-out: apparent Kd, n = 1"}, "[2]": {"test_system": "PIK3CA", "settings": "read-out: apparent Kd; compound concentrations: 100 nM and 1000 nM (sheet 'Samples'), CATDS: 0.37756355389393098; n = 1"}, "[3]": {"test_system": "PIK3CD", "settings": "read-out: apparent Kd; compound concentrations: 100 nM and 1000 nM (sheet 'Samples'), CATDS: 0.43898083182903402; n = 1"}, "[4]": {"test_system": "PIM2", "settings": "read-out: apparent Kd; compound concentrations: 100 nM and 1000 nM (sheet 'Samples'), CATDS: 0.17072245355379401; n = 1"}, "[5]": {"test_system": "GSK3A", "settings": "read-out: apparent Kd; compound concentrations:100 nM and 1000 nM (sheet 'Samples'); n = 1"}, "[6]": {"test_system": "GSK3B", "settings": "read-out: apparent Kd, n = 1"}, "[7]": {"test_system": "JAK2", "settings": "read-out: apparent Kd; compound concentrations: 100 nM and 1000 nM (sheet 'Samples'), CATDS: 0.12292389109729; n = 1"}, "[8]": {"test_system": "MAPK10", "settings": "read-out: apparent Kd, compound concentrations: 100 nM and 1000 nM (sheet 'Samples'), n = 1"}, "[9]": {"test_system": "MAPK11", "settings": "read-out: apparent Kd, n = 1"}, "[10]": {"test_system": "MAPK14", "settings": "read-out: apparent Kd, n = 1"}, "[11]": {"test_system": "MAPK8", "settings": "read-out: apparent Kd, compound concentrations: 100 nM and 1000 nM (sheet 'Samples'), n = 1"}, "[12]": {"test_system": "MAPK9", "settings": "read-out: apparent Kd, compound concentrations: 100 nM and 1000 nM (sheet 'Samples'), n = 1"}, "[13]": {"test_system": "MAPKAPK2", "settings": "read-out: apparent Kd, n = 1"}, "[14]": {"test_system": "NLK", "settings": "read-out: apparent Kd, compound concentrations: 100 nM and 1000 nM (sheet 'Samples'), n = 1"}, "[15]": {"test_system": "NUAK1", "settings": "read-out: apparent Kd; compound concentrations: 100 nM and 1000 nM (sheet 'Samples'), CATDS: 9.4194293053738595E-2; n = 1"}, "[16]": {"test_system": "PIP4K2C", "settings": "read-out: apparent Kd; compound concentrations: 100 nM and 1000 nM (sheet 'Samples'), CATDS: 7.7645763885448402E-2; n = 1"}, "[17]": {"test_system": "MAP3K1", "settings": "read-out: apparent Kd; compound concentrations:100 nM and 1000 nM (sheet 'Samples'); n = 1"}, "[18]": {"test_system": "NUAK2", "settings": "read-out: apparent Kd; compound concentrations:100 nM and 1000 nM (sheet 'Samples'); n = 1"}, "[19]": {"test_system": "PAICS", "settings": "read-out: apparent Kd; compound concentrations:100 nM and 1000 nM (sheet 'Samples'); n = 1"}, "[20]": {"test_system": "PIK3CG", "settings": "read-out: apparent Kd; compound concentrations:100 nM and 1000 nM (sheet 'Samples'); n = 1"}, "[21]": {"test_system": "NQO1", "settings": "read-out: apparent Kd; compound concentrations: 100 nM and 1000 nM (sheet 'Samples'), CATDS: 0.141428074132052; n = 1"}, "[22]": {"settings": "compound concentrations:100 nM and 1000 nM (sheet 'Samples')"}}, "note": "Like-named read-outs stand apart in the source and are kept apart here.", "data": [{"smiles": "COc1ccc(Nc2nccc(N3CCC(NC(=O)c4cc5ccccc5s4)C3)n2)cc1", "note": "(stereo not shown) [GSK1379738A]", "values": [{"measurement": "potency estimated from few doses", "setting": "[1]; compound concentrations: 100 nM and 1000 nM (sheet 'Samples'), CATDS: 0.19171870490815801", "value": 1350, "unit": "nM"}, {"measurement": "potency estimated from few doses", "setting": "[2]", "value": 248, "unit": "nM"}, {"measurement": "potency estimated from few doses", "setting": "[3]", "value": 190, "unit": "nM"}, {"measurement": "potency estimated from few doses", "setting": "[4]", "value": 2150, "unit": "nM"}]}, {"smiles": "COc1cccc(C2=C(c3cn(C)c4ccccc34)C(=O)NC2=O)c1", "note": "[RO0318649-000]", "values": [{"measurement": "potency estimated from few doses", "setting": "[5]", "value": 802, "unit": "nM"}, {"measurement": "potency estimated from few doses", "setting": "[6]; compound concentrations: 100 nM and 1000 nM (sheet 'Samples'), CATDS: 0.44424601969869798", "value": 1340, "unit": "nM"}]}, {"smiles": "COc1ccc(C2=C(Nc3cccc(C(=O)O)c3)C(=O)NC2=O)cc1", "note": "[SB-390765]", "values": [{"measurement": "potency estimated from few doses", "setting": "[5]", "value": 82.8, "unit": "nM"}]}, {"smiles": "Cc1nnc(-c2ccc3occ(-c4ccc(S(C)=O)cc4)c3c2)[nH]1", "note": "(stereo not shown) [TPKI-85]", "values": [{"measurement": "potency estimated from few doses", "setting": "[5]", "value": 339, "unit": "nM"}, {"measurement": "potency estimated from few doses", "setting": "[6]; compound concentrations: 100 nM and 1000 nM (sheet 'Samples'), CATDS: 0.41063798470662799", "value": 861, "unit": "nM"}]}, {"smiles": "O=C(Nc1n[nH]c2cc(-c3ccco3)ccc12)C1CC1", "note": "[SB-737447]", "values": [{"measurement": "potency estimated from few doses", "setting": "[5]", "value": 498, "unit": "nM"}, {"measurement": "potency estimated from few doses", "setting": "[6]; [22]", "value": 645, "unit": "nM"}]}, {"smiles": "C[C@@H]1CCCCN1c1cc(-c2ccc3c(N)n[nH]c3c2)nc(N)n1", "note": "[GSK2258759A]", "values": [{"measurement": "potency estimated from few doses", "setting": "[1]; [22]", "value": 968, "unit": "nM"}]}, {"smiles": "O=c1c(Oc2ccc(F)cc2F)cc2cnc(NC3CCOCC3)nc2n1C1CCS(=O)(=O)CC1", "note": "[RO5036538-000]", "values": [{"measurement": "potency estimated from few doses", "setting": "[7]", "value": 230, "unit": "nM"}, {"measurement": "potency estimated from few doses", "setting": "[8]; CATDS: 0.124709728908191", "value": 221, "unit": "nM"}, {"measurement": "potency estimated from few doses", "setting": "[9]; compound concentrations: 100 nM and 1000 nM (sheet 'Samples'), CATDS: 7.2010910388864605E-2", "value": 1420, "unit": "nM"}, {"measurement": "potency estimated from few doses", "setting": "[10]; compound concentrations: 100 nM and 1000 nM (sheet 'Samples'), CATDS: 0.47843238213420702", "value": 13.9, "unit": "nM"}, {"measurement": "potency estimated from few doses", "setting": "[11]; CATDS: 7.6573616533716707E-2", "value": 1060, "unit": "nM"}, {"measurement": "potency estimated from few doses", "setting": "[12]; CATDS: 9.6122690538123806E-2", "value": 462, "unit": "nM"}, {"measurement": "potency estimated from few doses", "setting": "[13]; compound concentrations: 100 nM and 1000 nM (sheet 'Samples'), CATDS: 0.314538074262177", "value": 28.2, "unit": "nM"}, {"measurement": "potency estimated from few doses", "setting": "[14]; CATDS: 8.6125216910038493E-2", "value": 667, "unit": "nM"}, {"measurement": "potency estimated from few doses", "setting": "[15]", "value": 493, "unit": "nM"}]}, {"smiles": "CC(C)(O)Cn1c(=O)c(Oc2ccc(F)cc2F)cc2cnc(NC3CCOCC3)nc21", "note": "[RO5036558-000]", "values": [{"measurement": "potency estimated from few doses", "setting": "[8]; CATDS: 0.17874550909650799", "value": 71.4, "unit": "nM"}, {"measurement": "potency estimated from few doses", "setting": "[9]; compound concentrations: 100 nM and 1000 nM (sheet 'Samples'), CATDS: 7.7724815915961296E-2", "value": 1370, "unit": "nM"}, {"measurement": "potency estimated from few doses", "setting": "[10]; compound concentrations: 100 nM and 1000 nM (sheet 'Samples'), CATDS: 0.32550592526208599", "value": 24.8, "unit": "nM"}, {"measurement": "potency estimated from few doses", "setting": "[11]; CATDS: 9.0808472598726403E-2", "value": 578, "unit": "nM"}, {"measurement": "potency estimated from few doses", "setting": "[12]; CATDS: 0.14012416738293099", "value": 127, "unit": "nM"}, {"measurement": "potency estimated from few doses", "setting": "[13]; compound concentrations: 100 nM and 1000 nM (sheet 'Samples'), CATDS: 0.240899887861172", "value": 40.4, "unit": "nM"}, {"measurement": "potency estimated from few doses", "setting": "[14]; CATDS: 0.137200771005723", "value": 134, "unit": "nM"}, {"measurement": "potency estimated from few doses", "setting": "[16]", "value": 1380, "unit": "nM"}]}, {"smiles": "C[C@@H](Oc1cc(-n2cnc3ccc(OC4CCN(C)CC4)cc32)sc1C(N)=O)c1ccccc1Cl", "note": "[GSK579289A]", "values": [{"measurement": "potency estimated from few doses", "setting": "[17]", "value": 1340, "unit": "nM"}, {"measurement": "potency estimated from few doses", "setting": "[18]", "value": 601, "unit": "nM"}, {"measurement": "potency estimated from few doses", "setting": "[19]", "value": 1760, "unit": "nM"}, {"measurement": "potency estimated from few doses", "setting": "[20]", "value": 1030, "unit": "nM"}]}, {"smiles": "Nc1c(C(=O)c2cccc(OCCN3CCOCC3)c2)cnn1-c1ccc(F)cc1", "note": "[RO5301104-000]", "values": [{"measurement": "potency estimated from few doses", "setting": "[9]; compound concentrations: 100 nM and 1000 nM (sheet 'Samples'), CATDS: 1", "value": 701, "unit": "nM"}]}, {"smiles": "Cn1c(=O)c(Sc2ccccc2F)cc2cnc(NC3CCOCC3)nc21", "note": "[RO4944065-000]", "values": [{"measurement": "potency estimated from few doses", "setting": "[8]; CATDS: 0.25998811221784501", "value": 524, "unit": "nM"}, {"measurement": "potency estimated from few doses", "setting": "[10]; compound concentrations: 100 nM and 1000 nM (sheet 'Samples'), CATDS: 0.14533669978761299", "value": 1580, "unit": "nM"}, {"measurement": "potency estimated from few doses", "setting": "[12]; CATDS: 0.21193161628333601", "value": 732, "unit": "nM"}, {"measurement": "potency estimated from few doses", "setting": "[13]; compound concentrations: 100 nM and 1000 nM (sheet 'Samples'), CATDS: 0.161840015907707", "value": 1230, "unit": "nM"}, {"measurement": "potency estimated from few doses", "setting": "[14]; CATDS: 0.13689405577896799", "value": 1840, "unit": "nM"}, {"measurement": "potency estimated from few doses", "setting": "[21]", "value": 1690, "unit": "nM"}]}, {"smiles": "Cc1ccc(NC(=O)c2ccnc(N3CCCCC3)c2)cc1-c1ccc(C(=O)NCC2CC2)cc1", "note": "[GW775610X]", "values": [{"measurement": "potency estimated from few doses", "setting": "[9]; [22]", "value": 309, "unit": "nM"}, {"measurement": "potency estimated from few doses", "setting": "[10]; [22]", "value": 199, "unit": "nM"}, {"measurement": "potency estimated from few doses", "setting": "[13]; [22]", "value": 107, "unit": "nM"}]}]}
